# Inconclusive results are not listed. Entries that show only a call come without a potency. Calls of active or inactive are those of the source. Calls come from the whole dose curve; as a rule, active = well fitted inhibition curve with a large enough effect; inconclusive = small, poorly fitted or top-dose-only effect; inactive = no such curve, though single readings can be large or run the other way.
# Test: Primary qHTS for small molecule stabilizers of the endoplasmic reticulum resident proteome: Secreted ER Calcium Modulated Protein (SERCaMP) assay (AID 1508630)
# Details: SH-SY5Y GLuc-SERCaMP (Gaussia luciferase released on ER calcium loss) secretion, thapsigargin, luminescence; series mostly up to 38.4 µM
# In short: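 GLuc-SERCaMP-expressing SH-SY5Y cells, pretreated 16 h with compound, are challenged with thapsigargin to empty ER calcium stores; after 4 h, coelenterazine is added directly to the medium and luminescence is imaged.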
row,SMILES,Potency
1,Nc1ccn([C@@H]2O[C@H](CO)[C@@H](O)[C@H]2O)c(=O)n1,inactive
2,CCC[C@H](Nc1nc(-c2ccc(NC(=O)NCC)c(OC)c2)ncc1C)c1cccnc1,inactive
3,CCCC1OC2C[C@@H]3[C@H]4CCC5=CC(=O)C=C[C@]5(C)[C@H]4C(O)C[C@]3(C)[C@]2(C(=O)CO)O1 (stereo partly drawn),inactive
4,Nc1nc(Cl)nc2c1ncn2[C@@H]1O[C@H](CO)[C@@H](O)[C@H]1F,inactive
5,CC[C@H](NC(=O)[C@H](C)NC)C(=O)N1C[C@@H](O)C[C@H]1Cc1c(-c2[nH]c3cc(F)ccc3c2C[C@H]2C[C@H](O)CN2C(=O)[C@H](CC)NC(=O)[C@H](C)NC)[nH]c2cc(F)ccc12,inactive
6,CC[C@H](C)C(=O)O[C@H]1C[C@H](O)C=C2C=C[C@H](C)[C@H](CC[C@@H](O)C[C@@H](O)CC(=O)O)[C@H]21,inactive
7,O=C(c1ccc(C(=O)N2CCC(N3CCCC3)CC2)c(Nc2ccccc2)c1)N1CCC(N2CCCC2)CC1,inactive
8,CSc1cccc(Nc2ncc3cc(-c4c(Cl)cccc4Cl)c(=O)n(C)c3n2)c1,inactive
